Measured values as given in PubChem BioAssay AID504652 (National Center for Advancing Translational Sciences (NCATS), 2011).
Where “and” joins values, the source holds several entries; their conditions need not be identical. Equal values may be shown once. In all, about 360,000 compounds went through this assay and about 11,000 (3.1%) were called active. The sample holds actives, similar compounds and a random draw of the others, so the mix is not that of the screen. Values without a mark were called inactive. No stated cut-off is given here; in the data, active means activity change below about -30%; inactive means the rest.

These compounds were tested against D(1A) dopamine receptor (Homo sapiens) (UniProt P21728) (assay: Antagonist of Human D 1 Dopamine Receptor: qHTS). Conditions: HEK293 TREx D1 cells, calcium flux, dopamine EC80; at 10 µM; active compounds read low.
How it was run: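 Kinetic fluorescence of a calcium dye serves as the read-out. D1-expressing Hek293 Trex cells, induced overnight at 30 C, are exposed to compound for 180 s before an EC80 dopamine addition, then read 180 s further.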
On the % scale 0 is the no-effect control and ±100 the full control effect.

Sequence of D(1A) dopamine receptor (Homo sapiens) (P21728 whole entry, looked up): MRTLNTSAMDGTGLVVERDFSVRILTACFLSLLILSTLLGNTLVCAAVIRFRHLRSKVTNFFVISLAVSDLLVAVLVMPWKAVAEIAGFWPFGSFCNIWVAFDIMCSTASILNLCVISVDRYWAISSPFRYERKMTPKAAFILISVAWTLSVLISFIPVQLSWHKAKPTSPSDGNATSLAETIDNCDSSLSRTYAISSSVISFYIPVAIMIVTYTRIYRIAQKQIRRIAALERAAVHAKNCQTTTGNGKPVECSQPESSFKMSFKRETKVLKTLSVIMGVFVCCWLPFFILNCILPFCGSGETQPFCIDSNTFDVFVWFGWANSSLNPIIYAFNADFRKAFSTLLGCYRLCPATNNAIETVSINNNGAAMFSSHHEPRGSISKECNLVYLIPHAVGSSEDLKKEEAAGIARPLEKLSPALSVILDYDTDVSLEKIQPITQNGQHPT

SMILES	activity change, negative = inhibition
O=C(NCc1ccncc1)c1cccc(NS(=O)(=O)c2ccc(F)c(F)c2)c1	-6.23%
CCOC(=O)c1ccc2c(c1)N(Cc1cccc(OC)c1)C(=O)c1ccccc1S2(=O)=O	4.54%
CN1CCN(c2oc(-c3ccc(COc4ccc(Cl)cc4)o3)nc2C#N)CC1	-30.2% (active)
CCOc1ccc(NC(=O)c2cc3c(=O)n(Cc4cccs4)ccc3nc2C)cc1	2.95%
CCOC(=O)c1cc(-c2ccccc2)n(CCC(=O)Nc2ccccc2CC)c1C	-5.19%
CN(C)Cc1ccccc1C1(O)c2ccccc2CSc2ccccc21 (stereo not drawn)	-0.848%
C/C=C/c1ccc(OCC(=O)OCC(=O)Nc2c(C)nn(-c3ccccc3)c2C)c(OC)c1	-92.1% (active)
Cc1cccc(NC(=O)CSc2nnc(CNC(=O)c3cccc(C)c3)n2-c2ccccc2)c1	-12.8%
Cc1ccc(-c2cc(C(=O)NCc3cn(C)nc3C)c3cc(Br)ccc3n2)cc1	-1.17%
O=C(Nc1c(-c2ccc(F)cc2)nc2ccccn12)c1cccc(F)c1	-0.545%
COc1ccc(NC(=O)CCNS(=O)(=O)c2ccc3c(c2)CCCC(=O)N3)cc1Cl	1.62%
CCOC(=O)C1CCN(C(=O)C2CCN(S(=O)(=O)N3CCCC3)CC2)CC1	-2.4%
CCOc1c(OC)cccc1C(=O)NCC1(c2ccccc2)CCCC1	19%
COc1ccc(CCNC(=O)c2ccc(-n3c(C)cc4c3CCCC4)cc2)cc1OC	-15.3%
COc1ccc(O)c(C(=O)c2cnc3c(c2)c(-c2ccc(F)cc2)c(C#N)c(=O)n3C)c1	0.727%
Cc1cccc(C(=O)Nc2ccc(-c3nc4ncccc4o3)cc2C)c1	-4.33%
CCOC(=O)c1c(C)[nH]c(CCC(=O)NCCCN2CCN(c3cccc(Cl)c3)CC2)c1C	-31.4% (active)
N=c1n(CCc2ccccc2)c2ccccc2n1Cc1ccccc1F	-72.5% (active)
COc1ccc(CCN2C(=O)N(c3cccc(OC)c3)C(=O)C2CC(=O)Nc2ccccc2)cc1 (stereo not drawn)	-1.1%
COc1cc(/C=N/O)ccc1OCc1ccc([N+](=O)[O-])cc1	-35.1% (active)
O=S(=O)(NCC1CC1)c1ccc(F)c(Cl)c1	-3.94%
CCOC(=O)c1c(C)[nH]c(C)c1S(=O)(=O)N(C)CC(=O)N1CCN(c2ccccc2)CC1	1.35%

SMILES	activity change, negative = inhibition
CCOC(=O)Cn1c(=O)n(-c2ccccc2OC)c2nc(-c3cccc(F)c3)nc(C(N)=O)c21	-25%
COc1cccc(C2/C(=C(/O)c3ccc(F)cc3)C(=O)C(=O)N2CCN(C)C)c1 (stereo not drawn)	-3.01%
CCOC(=O)NNc1cc(C(F)(F)F)ccn1	-4.5%
O=C(O)c1ccc2c(c1)N(Cc1ccc(F)cc1)C(=O)c1ccccc1S2=O (stereo not drawn)	-20.6%
CC(=O)[C@@]12O[C@@H]1C[C@H]1[C@@H]3CC[C@H]4C[C@@H](O)CC[C@]4(C)[C@H]3CC[C@@]12C	-34.5% (active)
CCCNC(=O)C(CC)n1nc(CC)n2c(cc3oc(C)cc32)c1=O (stereo not drawn)	5.42%
O=C(OCC(=O)N1CCc2ccccc21)c1ccc([N+](=O)[O-])cc1	-13%
COc1ccc(CNS(=O)(=O)c2cc3c4c(c2)CCN4C(=O)CC3)cc1	-7.89% and -23.2%
S=C(NN=C1CCN(Cc2ccccc2)CC1)NC1CCCCC1	2.36%
Nc1c(C(=O)c2cccs2)sc2nsc(SCCN3CCCCC3)c12	-42.4% (active)
CC1Cc2ccccc2N1C(=O)CSc1nnc(C2CC2)n1C (stereo not drawn)	-45.3% (active)
O=C(NCCN1CCN(Cc2ccccc2)CC1)c1cc2c(=O)[nH]c3ccccc3c2s1	-7.42%
CC(C)c1ccc(C2C(C(=O)c3ccco3)=C(O)C(=O)N2CC2CCCO2)cc1 (stereo not drawn)	-6.37%
COc1ccc(CNC(=O)c2ccc3c(O)c(S(=O)(=O)c4ccccc4)c(=O)[nH]c3c2)cc1	5.97%
O=C(CCl)Nc1cccc(CP(=O)(c2ccccc2)c2ccccc2)c1	11.8%
Cc1ccc(NC(=O)c2cc(S(=O)(=O)NCCC3=CCCCC3)ccc2F)cc1C	-29.8%
COC(=O)[C@@H](NC(=O)Nc1cc(Cl)ccc1C)C(C)C	-41.7% (active)
CCCCN(CC)CCCNC(=O)c1nn(C)c2c1CS(=O)(=O)c1ccccc1-2	4.54%
Cc1nc(CNS(=O)(=O)c2ccc(Oc3ccccc3)cc2)cs1	-42.6% (active)
CCOc1ccccc1NC(=O)CSc1ncc(S(=O)(=O)c2ccc(C(C)(C)C)cc2)c(=O)[nH]1	10.4%
CCOc1ccc(CNCCSc2nnnn2C)cc1	-2.56%
